Assay results: PubChem BioAssay AID598 (SRMLSC, 2007)
The campaign covered roughly 85,000 compounds. About 5,100 (6%) were called active. The list comes from a sample in which actives are over-represented; it also holds similar structures and randomly drawn compounds. A number with no mark means an inactive call.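 Rule for the calls: active = viability at or below 40%; inactive = viability above 40%.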

experiment: proliferation blockers of H69AR lung cancer cells, primary screen, cell-based, human, 86K library (AID 598); conditions: H69AR lung tumor viability, ATP luminescence, 72 h; at 10 µM; hits give low values;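 note: multidrug resistant small cell line overexpressing MRP-1 efflux transporter; 100% = mean luminescence of untreated control wells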

Row | SMILES | viability
1 | CC(=O)Oc1ccc(NC(=O)CCC2CCCCC2)c(C(=O)O)c1 | 101%
2 | CCc1ccc(C2C(C#N)=C(N)Oc3n[nH]c(CC(=O)OC)c32)cc1 (stereo unspecified) | 92.7%
3 | O=C(Nc1ccon1)c1sc2ccccc2c1Cl | 88.1%
4 | CCCC1(C(=O)OCC)NC(c2ccc(N(C)C)cc2)C2C(=O)N(c3ccc4c(c3)OCCO4)C(=O)C21 (stereo unspecified) | 80%
5 | COC(=O)CSc1nc(C)c2ccc(OC)cc2n1 | 86.5%
6 | O=C(Cn1cnc2c(cnn2-c2ccccc2)c1=O)NCc1ccccc1 | 30.8% (active)
7 | O=C(O)CSCC(=O)Nc1cccc(C(F)(F)F)c1 | 96.6%
8 | O=C(Nc1cc(N2CCOCC2)ncn1)NC1(C(F)(F)F)Oc2ccc(Cl)cc2O1 (stereo unspecified) | 29.6% (active)
9 | CS(=O)(=O)N(CC(=O)N1CCN(c2ccc(F)cc2)CC1)C1CCCCC1 | 92%
10 | O=C(Cc1cccc2ccccc12)Nc1ccc2oc(-c3ccccc3)nc2c1 | 59.7%
11 | CCOc1ccccc1C(=O)NCc1ccco1 | 74.1%
12 | CCCC(=O)N1c2ccccc2NC2=C(C(=O)CCC2)C1c1ccc(F)cc1 (stereo unspecified) | 92.9%
13 | COc1cccc(OCCOc2cccc(/C=N/n3cnnc3)c2)c1 | 84.3%
14 | Cc1cccc2c1N(CC(=O)OC(C)C)C(=O)C2=O | 71.7%
15 | Cc1noc(C)c1CSCC(=O)Nc1nc2ccc(Oc3ccccc3)cc2s1 | 76.8%
16 | O=C(CC1(O)C(=O)N(CN2CCOCC2)c2ccccc21)c1ccccc1 (stereo unspecified) | 79.9%
17 | Cc1cc(O)cc(O)c1C(=O)Cc1cnn(-c2ccccc2)c1 | 79.8%
18 | Clc1ccc(C2=CSC3=Nc4cccc5cccc(c45)N23)cc1 | 27.7% (active)
19 | CCOc1nc(-c2ccc(OC)cc2)ccc1-c1noc(-c2cc(OC)c(OC)c(OC)c2)n1 | 13.9% (active)
20 | O=C(NC(C(=O)NCCN1CCOCC1)C12CC3CC(CC(C3)C1)C2)C1CCCCC1 (stereo unspecified) | 90.9%
21 | CCN(c1ccccc1)S(=O)(=O)c1cccc(C(=O)O)c1 | 103%

Row | SMILES | viability
22 | COc1ccc(-n2c(C)nc3c(cnn3-c3ccccc3)c2=O)cc1 | 19.6% (active)
23 | N#CCSc1nc2ccccc2c(=O)n1-c1ccccc1 | 77%
24 | Cc1ccc(-c2noc(CSc3nnc(-c4ccncc4)n3-c3ccc(F)cc3)n2)cc1 | 27.9% (active)
25 | O=C(NCCCn1ccnc1)Nc1ccc(Cl)cc1Cl | 93.2%
26 | Cc1ccc(C(CC(=O)O)Nc2nc(N3CCCCC3)nc(N3CCCCC3)n2)cc1 (stereo unspecified) | 108%
27 | Cc1cccc(N2CCN(S(=O)(=O)c3ccc4[nH]c(=O)c(=O)[nH]c4c3)CC2C)c1 (stereo unspecified) | 98.9%
28 | CC(C)n1c(C(O)c2ccccc2)nc2ccccc21 (stereo unspecified) | 104%
29 | CCOc1cc2[nH]c(=S)n(CCN3CCCCC3C)c(=O)c2cc1OCC (stereo unspecified) | 82.5%
30 | COc1cccc(C(=O)c2cc3ccc(O)cc3oc2=O)c1 | 68.4%
31 | CCOC(=O)CSc1nnc(-c2ccncc2)o1 | 95.7%
32 | Cc1ccccc1-n1c(C)cc(/C=C2\NC(=O)NC2=O)c1C | 85.6%
33 | C/C(=N\NS(=O)(=O)c1ccc(Br)cc1)c1cccs1 | 110%
34 | CCn1c(CNC(=O)c2ccccc2)nnc1SCC(=O)N1CCN(c2ccccc2)CC1 | 90.4%
35 | COCCCn1c(SCC(=O)Nc2ccccc2)nnc1-c1ccncc1 | 95.9%
36 | CCOc1cc(NC(=O)c2cnccn2)c(OCC)cc1NC(=O)c1ccc(C)cc1 | 110%
37 | COC(=O)CSc1nc2c(c(C3CC=CCC3)c1C#N)CCC2 (stereo unspecified) | 65.3%
38 | COc1ccc(CN2CN(C(C)C)CSC2=S)cc1 | 0.67% (active)
39 | Cn1c(-c2ccco2)nc2cc3ccccc3cc21 | 37.4% (active)
40 | CCN1CCN(C(=O)C2(NC(=O)Nc3cccc(F)c3)CCCCC2)CC1 | 90.9%
41 | COc1ccc(-n2ncc3c(N4CCCc5ccccc54)ncnc32)cc1 | 100%
42 | COc1cc2c(cc1OC)C(C(C)C)=NC(C)(C)C2 | 88.9%

Row | SMILES | viability
43 | COc1ccc2c(c1)cc1n2CCN=C1NN | 90.8%
44 | COc1ccc(C2=CC(c3cccc(OC)c3)n3nnnc3N2)cc1 (stereo unspecified) | 11.4% (active)
45 | COc1ccccc1N1CCN(C(=O)c2cc3c(-c4ccc(Cl)cc4)nn(C)c3s2)CC1 | 79.4%
46 | CN(C)S(=O)(=O)c1ccc(NC(=O)COC(=O)c2n[nH]c3ccccc23)cc1 | 78.6%
47 | O=C(Nc1ccc2oc(-c3ccc4ccccc4c3)nc2c1)c1cccs1 | 2.65% (active)
48 | CCCCC(C(=O)OCC(=O)c1ccc(OC)cc1)N1C(=O)c2ccccc2C1=O (stereo unspecified) | 95%
49 | O=C(NCc1cccnc1)c1cn(-c2ccccc2)nc1-c1cccs1 | 9.99% (active)
50 | CCCCCCNCCn1cnc2c(N)ncnc21 | 105%
51 | COc1ccc(Br)cc1CN1CCN(C(=O)c2cccc(OC)c2OC)CC1 | 70.4%
52 | COc1ccc(C2C(C#N)=C(/N=C/N3CCOCC3)OC3=C2C(=O)CC(C)(C)C3)cc1OC (stereo unspecified) | 96.7%
53 | COc1ccc(N2CCN(C(c3cc4ccc(C)cc4[nH]c3=O)c3nnnn3C3CCCC3)CC2)cc1 (stereo unspecified) | 86.9%
54 | Cc1cc(C)cc(N(CC(=O)NCC2CCCO2)S(=O)(=O)c2c(C)noc2C)c1 (stereo unspecified) | 92.5%
55 | Cc1cc(C)c2c(n1)nn1c(-n3ccnc3)cc(C)nc21 | 74.5%
56 | CCOc1cc(N2CCOCC2)c(OCC)cc1NC(=O)COC(=O)[C@H](Cc1c[nH]c2ccccc12)NC(C)=O | 71.8%
57 | O=c1c2ccccc2nc2n1C1(CCCCC1)Cc1ccccc1-2 | 83.7%
58 | Cc1nc(NCCN)c(C#N)c2c1COC(C)(C)C2 | 85%
59 | CCn1c(CC(=O)Nc2ccc(C)cc2)nnc1SCC(=O)Nc1nc(C)cs1 | 111%
60 | CCOC(=O)N1CC=C2C(C#N)=C(N)C(C#N)(C#N)[C@H](c3cccs3)[C@H]2C1 | 61.6%
61 | O=S(=O)(NCC1OCCc2ccccc21)c1ccccc1 (stereo unspecified) | 87.1%
